PAX8 reporter = inhibitors of PAX8 transcriptional activity in RMG-I cells; RMG-I TPO-luciferase reporter, SteadyGlo, 24 h; inhibition, % at 12.6 µM; actives 1.2% (n = 360,000);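 active = mean replicate inhibition at least 60% with every replicate also reaching 60%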;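 note: luciferase light reporting Pax8 driven TPO promoter activity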
EWS-Fli block = inhibitors of EWS/Fli oncoprotein transcriptional activity. A673 NR0B1-luciferase reporter, viability-normalised. inhibition, % at 12.6 µM. actives 0.67% (n = 350,000). AID 651661;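 active = mean inhibition of at least 50% after viability correction, with every replicate also passing that limit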;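 note: firefly luciferase signal divided by Alamar Blue viability fluorescence both relative to DMSO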
HIV Env fusion = inhibitors of HIV Env-mediated cell fusion | AID 651610 | HeLa-JRFL Env/CEM21 cell fusion, luciferase | inhibition, % at 12.3 µM | actives 1.1% (n = 360,000);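 active = mean replicate inhibition score of at least 50 and every replicate individually at or above 50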
CFTR F508del cor = correctors of CFTR F508del function in bronchial epithelial cells | actives 0.36% (n = 350,000) | activity (quench increase), % at 7.58 µM | AID 720511 | CFBE cells, YFP halide quenching; stimulated with forskolin plus potentiator P3; % fluorescence drop versus neutral controls;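 active = mean added fluorescence quench of at least 8% versus neutral control, with both replicates also reaching 8%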;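 note: cells transiently co-express mutant CFTR-F508del with the halide-sensitive YFP; corrector assay measuring rescue of mutant channel to the surface after 24 h compound exposure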
FXN GAA850 act = activators of GAA850 frataxin (FXN) promoter | HEK293 lucGAA850 FXN promoter luciferase reporter, 24 h; percent of 10 µM SAHA response | activation, % at 6 µM | actives 0.56% (n = 360,000);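 active = activation above the average of all compounds screened plus 3 SD, cutoff fixed separately per campaign, cut at about 7.5% in these data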
Numbers stand for hits. An excerpt weighted towards active compounds, which were near 2.5% of everything screened.

How did O=C(C[C@@H]1C=C[C@H](NS(=O)(=O)c2ccc(F)cc2)[C@@H](CO)O1)NC1CCC1 do in these assays?
PAX8 reporter: inactive; EWS-Fli block: inactive; HIV Env fusion: inactive; CFTR F508del cor: inactive

How did CCOc1ccc(/C=C/C(=O)Nc2ccc(C(N)=O)cc2)cc1OC do in these assays?
FXN GAA850 act: inactive

Results for CN1c2ccc(-c3ccc(F)cc3)cc2[C@H]2[C@H](CCN2S(=O)(=O)c2ccc(F)cc2)[C@@H]1CO ?
PAX8 reporter: inactive; EWS-Fli block: 55; CFTR F508del cor: inconclusive

What do the screens show for `COc1ccc2c3c([nH]c2c1)[C@@H](CO)N(C(=O)NC(C)C)CC31CCN(Cc2ccc(F)cc2)CC1`?
PAX8 reporter: inactive; EWS-Fli block: inactive; CFTR F508del cor: inactive

What do the screens show for `O=C(C[C@H]1CC[C@H]2[C@@H](COC[C@@H](O)CN2Cc2cc(F)ccc2F)O1)NCc1ccc(Oc2ccccc2)cc1`?
CFTR F508del cor: inactive

How did O=S(=O)(c1ccc(F)cc1)N1CC[C@@H]2[C@@H](CO)Nc3ccc(-c4ccc(F)cc4)cc3[C@@H]21 do in these assays?
PAX8 reporter: inactive; EWS-Fli block: inactive; CFTR F508del cor: 15.9

Results for COc1ccc(S(=O)(=O)N2CCN(CCOc3ccccc3Cl)CC2)cc1OC ?
PAX8 reporter: inactive; EWS-Fli block: inactive; CFTR F508del cor: 17; FXN GAA850 act: inactive

How did COc1ccc(-c2cnc3c(NC(C)=O)cc(-c4cc(F)ccc4OC)cn23)cc1OC do in these assays?
PAX8 reporter: inactive; EWS-Fli block: 54; HIV Env fusion: inactive; CFTR F508del cor: inactive; FXN GAA850 act: inactive

What do the screens show for `C[C@@H]1CCCCO[C@@H](CN(C)C(=O)C2CCCCC2)[C@H](C)CN([C@H](C)CO)C(=O)c2cc(NC(=O)Nc3ccc(F)cc3)ccc2O1`?
PAX8 reporter: 86.2; EWS-Fli block: inactive; HIV Env fusion: inactive; CFTR F508del cor: inactive

What do the screens show for `Cc1ccc(S(=O)(=O)N=Nc2c(O)[nH]c3ccccc23)cc1C`?
PAX8 reporter: inactive; HIV Env fusion: inactive; FXN GAA850 act: inactive

Results for O=C1CCCC2=C1C(c1ccc(Cl)cc1)C1C(=O)c3ccccc3C1=N2 (stereo not drawn) ?
HIV Env fusion: 59; FXN GAA850 act: inactive

What do the screens show for `C[C@@H]1CN([C@@H](C)CO)C(=O)c2cccc(NS(=O)(=O)c3cn(C)cn3)c2O[C@@H]1CN(C)Cc1ccc(-c2ccccc2)cc1`?
PAX8 reporter: inactive; EWS-Fli block: inactive; CFTR F508del cor: inactive

What do the screens show for `O=C(Nc1cccc(C(=O)O)c1)Nc1ccccc1Cl`?
PAX8 reporter: inactive; EWS-Fli block: inconclusive; HIV Env fusion: inactive; CFTR F508del cor: inactive; FXN GAA850 act: inactive

What do the screens show for `COc1cc(-c2noc(C)c2C#CCO)cc(OC)c1OC`?
PAX8 reporter: inactive; EWS-Fli block: inactive; HIV Env fusion: inactive; CFTR F508del cor: inactive; FXN GAA850 act: inactive

What do the screens show for `COc1ccc(Cn2c(-c3ccc(C)cc3)c[n+]3ccccc23)cc1`?
PAX8 reporter: 88; EWS-Fli block: inactive; HIV Env fusion: inactive; CFTR F508del cor: inactive; FXN GAA850 act: inactive

What do the screens show for `COc1ccc(S(=O)(=O)Nc2ccc3c(c2)C(=O)N([C@H](C)CO)C[C@H](C)[C@H](CN(C)S(=O)(=O)c2ccc(F)cc2)OCCCC[C@H](C)O3)cc1`?
PAX8 reporter: 77; EWS-Fli block: inactive; HIV Env fusion: inactive; CFTR F508del cor: inactive

Results for C[C@H](CO)N1C[C@H](C)[C@H](CN(C)C(=O)Nc2ccc3c(c2)OCO3)Oc2c(NC(=O)Nc3ccccc3)cccc2C1=O ?
PAX8 reporter: 72; EWS-Fli block: inactive; HIV Env fusion: inactive; CFTR F508del cor: inactive

What do the screens show for `Cc1cc(NCc2ccccn2)n2ncc(-c3ccc(Cl)cc3)c2n1`?
PAX8 reporter: inactive; EWS-Fli block: inactive; HIV Env fusion: inactive; CFTR F508del cor: inactive; FXN GAA850 act: inactive

How did C/C=C/c1ccc([C@@H]2[C@H](CO)N(CC3CC3)[C@H]2CNC(=O)c2ccccc2)cc1 do in these assays?
PAX8 reporter: inactive; EWS-Fli block: inactive; CFTR F508del cor: 10

How did Cc1ccc2nc(NNC(=O)c3ccc(S(=O)(=O)N4CCc5ccccc5C4)cc3)sc2c1 do in these assays?
PAX8 reporter: 90; EWS-Fli block: inactive; HIV Env fusion: inactive; CFTR F508del cor: 8.3; FXN GAA850 act: inactive

What do the screens show for `Cc1ccc(C(c2nnnn2CS(=O)(=O)c2ccc(C)cc2)N2CCCC2)cc1` (stereo not drawn)?
PAX8 reporter: inactive; EWS-Fli block: inactive; HIV Env fusion: 73; CFTR F508del cor: inactive; FXN GAA850 act: inactive

Results for COc1cccc(S(=O)(=O)N[C@@H]2CC[C@H](CCn3cc(-c4ccccc4)nn3)O[C@H]2CO)c1 ?
PAX8 reporter: inactive; EWS-Fli block: inactive; HIV Env fusion: inactive; CFTR F508del cor: inactive

What do the screens show for `COc1ccc(Cl)cc1C(=O)NNC(=O)CCNS(=O)(=O)c1ccccc1`?
EWS-Fli block: inactive; HIV Env fusion: inactive; CFTR F508del cor: 10.0; FXN GAA850 act: inactive

Results for O=C(Nc1ccc([N+](=O)[O-])cc1)Nc1ccc(Cl)cc1F ?
PAX8 reporter: inactive; EWS-Fli block: inactive; HIV Env fusion: 66.0; CFTR F508del cor: inactive; FXN GAA850 act: inactive

Results for COc1ccc2nc(C)cc(Nc3ccc(C)cc3)c2c1 ?
PAX8 reporter: inactive; EWS-Fli block: inactive; HIV Env fusion: inactive; CFTR F508del cor: inactive; FXN GAA850 act: inactive

What do the screens show for `C[C@H](CO)N1C[C@H](C)[C@H](CN(C)Cc2ccc(Cl)c(Cl)c2)Oc2ccc(NC(=O)C3CCCCC3)cc2CC1=O`?
PAX8 reporter: inactive; EWS-Fli block: inactive; HIV Env fusion: inactive; CFTR F508del cor: 10.0

What do the screens show for `Cc1ccccc1S(=O)(=O)N1CC[C@@H]2[C@H](CO)Nc3ccc(-c4cccc(F)c4)cc3[C@@H]21`?
PAX8 reporter: 114.0; EWS-Fli block: inactive; CFTR F508del cor: inactive

Results for CC1=C(CO)C(=O)OC([C@@H](C)C2CC[C@H]3C4C[C@H]5O[C@]56[C@@H](O)C=CC(=O)[C@]6(C)C4CC[C@]23C)C1 (stereo partly drawn) ?
EWS-Fli block: 64; CFTR F508del cor: inactive; FXN GAA850 act: inactive

Results for COc1ccccc1C#Cc1ccc2c(c1)O[C@H](CN(C)Cc1cccnc1)[C@H](C)CN([C@H](C)CO)S2(=O)=O ?
PAX8 reporter: 90.2; EWS-Fli block: inactive; CFTR F508del cor: inactive

What do the screens show for `O=S(=O)(Nc1ccccc1)c1ccc(-c2cnc(C3CC3)o2)cc1`?
PAX8 reporter: inactive; HIV Env fusion: inactive; CFTR F508del cor: inactive; FXN GAA850 act: inactive

What do the screens show for `C[C@@H]1Cn2cnc(C(=O)N(C)Cc3ccccc3)c2C(=O)N1`?
PAX8 reporter: inactive; EWS-Fli block: inactive; HIV Env fusion: inactive; CFTR F508del cor: inactive
